According to PubChem BioAssay (NCATS):
Inconclusive results are not listed. Entries that show only a call come without a potency. Unmarked numbers belong to inactive results. Calls of active or inactive are those of the source. Calls follow the shape of the dose curve; as a rule, active = well fitted inhibition curve with a large enough effect; inconclusive = small, poorly fitted or top-dose-only effect; inactive = flat fitted curve, though single readings scatter.

Target: Glutathione peroxidase 1 (Homo sapiens) (UniProt P07203)
Test: Primary qHTS Assay for Inhibitors of Recombinant Selenoprotein Glutathione Peroxidase 1 (GPX1) (AID 1845191); also: nearly all actives have a fitted effect of over 65% in size
Conditions: recombinant GPX1, GR-coupled NADPH fluorescence, 15 min; series mostly up to 48.8 µM; activity, negative = inhibition: at the top concentration
Source text: Assay Provider: Elias S.J. Arner MD PhD.
Department of Medical Biochemistry and Biophysics
Karolinska Institutet, Solna, Stockholm, Sweden
Selenoprotein glutathione peroxidases (GPX), like the ubiquitously expressed GPX1 and the ferroptosis modulator GPX4, enact their antioxidant activities by reducing hydroperoxides using glutathione. […] GPX1 and GPX4 inhibitors have thus shown promise as anti-cancer agents. Existing inhibitors are often promiscuous, or modulate GPX activity only indirectly, so novel direct inhibitors identified through screening against GPX1 and GPX4 could be valuable. Here, we developed optimized glutathione reductase (GR)-coupled GPX assays for the biochemical high-throughput screen (HTS) of almost 12,000 compounds with known mechanisms of action. Initial hits were triaged using a GR counter-screen, assessed for isoform specificity using a separate GPX2 assay, and were assessed for general selenocysteine-targeting activity using a thioredoxin reductase (TXNRD1) assay. With this suite of assays, we identified novel GPX1/GPX2- and GPX4-specific inhibitors and can here present a validated pipeline for future discovery research for selenoprotein-targeting agents.
SEQUENCE No. (e.g., 1, 2, 3, etc.); […] (e.g., Cells, Incubation, Reagent, etc.); VALUE; DESCRIPTION.
1; Reagent 1; 3 uL; GPx1 enzyme or no enzyme control in 1536-well, black, solid Greiner assay plate.
2; Compound; 25 nL; Kalypsis pin tool (Wako USA) equipped with a 1536-well pin head.
3; Incubation; 30 min; room temperature.
4; Reagent 2; 1 uL; 10 nM GPX1, 1 mM GSH, 0.5 mM CHP, 0.5 mM NADPH, 100 nM GR, 0.01% BSA substrate
5; Detection; Fluorescence; ViewLux microplate reader, excitation 340 nm and emission 450 nm.
6; Incubation; 15 min; room temperature.
7; Detection; Fluorescence; ViewLux microplate reader, excitation 340 nm and emission 450 nm.
NOTES (numbers refer to Sequence numbers above)
1. 3 uL of 16.66 nM GPX1 and 0.016% BSA in assay buffer (50 mM Tris-HCl, 2 mM EDTA (pH 7.5), 150 mM NaCl) was added to columns 3-48 of 1536-well assay plates using a BioRAPTR Flying Reagent Dispenser (Let's Go Robotics (LGR), Carlsbad, CA). A no-enzyme control (0.01% BSA in TES assay buffer) was added to columns 1-2.
2. 25 nL of test compounds and DMSO controls were added to each well with a pin tool (Kalypsys).
3. The assay plates were incubated for 30 minutes at room temperature.
4. 1 uL of master mix (500 nM glutathione reductase (GR), 5 mM reduced glutathione (GSH), 2.5 mM NADPH in assay buffer) was added. 1 uL of cumene hydroperoxide (CHP) ([2.5 mM] in 50% EtOH) was then added within 5 minutes to initiate the reaction. Final concentrations were: 10 nM GPX1, 1 mM GSH, 0.5 mM CHP, 0.5 mM NADPH, 100 nM GR, 0.01% BSA.
5. Initial fluorescence readout (t=0) at 340/450 nm was measured using a ViewLux multimodal detector (PerkinElmer, Waltham, MA).
7. Endpoint fluorescence readout (t=15) at 340/450 nm was measured 15 min after room temperature incubation.
Potency is read from the fitted curve at half-maximal effect.

Chain of Glutathione peroxidase 1 (Homo sapiens) (P07203 whole entry, looked up): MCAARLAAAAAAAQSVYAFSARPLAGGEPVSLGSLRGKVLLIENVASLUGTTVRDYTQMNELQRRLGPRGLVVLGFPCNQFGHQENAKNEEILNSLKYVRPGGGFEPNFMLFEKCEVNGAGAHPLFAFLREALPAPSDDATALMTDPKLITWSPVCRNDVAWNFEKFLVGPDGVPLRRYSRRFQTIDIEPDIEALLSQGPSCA

Structure (SMILES) | activity, negative = inhibition | outcome | Potency
CCCCN=C(N)NC(=N)N | -0.565% | – | –
N[C@H](Cc1ccccc1)C(=O)O | 2.97% [at 27.7 µM] | – | –
CC1(C)CC[C@]2(C(=O)OC3OC(CO)C(O)C(O)C3O)CC[C@]3(C)C(=CCC4[C@@]5(C)CC[C@H](OC6OC(C(=O)O)C(O)C(O)C6O)C(CO)(CO)C5CC[C@]43C)[C@@H]2C1 (stereo not given in full) | – | inactive [at 15.3 µM] | –
CC(C)n1cnc2c(Nc3cccc(Cl)c3)nc(NCCO)nc21 | – | inactive | –
COc1cc(OC)c(/C=C2\C(=O)Nc3ccccc32)c(OC)c1 | -14.3% | – | –
C[S+](CC[C@H](N)C(=O)O)C[C@H]1O[C@@H](n2cnc3c(N)ncnc32)[C@H](O)[C@H]1O (stereo not given in full) | -24.7% | – | –
CC(=O)N[C@@H](CC(=O)O)C(=O)N[C@@H](CCC(=O)O)C(=O)N[C@H](C(=O)N[C@@H](CC(=O)O)C(=O)Nc1ccc2c(C)cc(=O)oc2c1)C(C)C | -11.9% | – | –
CO[C@@H]1[C@@H](O[C@H]2O[C@@H](C)[C@H](O[C@@H]3C[C@](C)(O)[C@H](O)[C@@H](C)O3)[C@@H](N(C)C)[C@@H]2O)[C@@H](CC=O)C[C@@H](C)[C@@H](O[C@H]2CC[C@H](N(C)C)[C@H](C)O2)/C=C/C=C/C[C@@H](C)OC(=O)C[C@H]1O | -7.39% | – | –
Cc1ccc(Cl)cc1NC(=O)c1nc[nH]c1C(=O)Nc1nc2ccccc2[nH]1 | -4.34% | – | –
Cc1ccc2c(Nc3ccc(Cl)cc3)nccc2c1Nc1ncccc1-c1ncnc2nc[nH]c12 | – | inactive | –
CC1=CC(=O)C(C(C)C)=C/C1=N/OC(=O)c1ccccc1C | -21.8% | – | –
Cn1cnc(-c2nccc3c(=O)[nH]c(OCCCC(F)(F)F)nc23)c1 | – | – | 8.06 µM (active)
COc1cc([C@@H](CC(=O)O)c2ccc(C)c(CN3C[C@@H](C)Oc4ccccc4S3(=O)=O)c2)cc2nnn(C)c12 | – | inactive | –
C#Cc1cccc(Nc2ncnc3cc(OC)c(OC)cc23)c1 | – | inactive | –
O=[N+]([O-])c1ccc(-[n+]2nc(-c3ccccc3)nn2-c2ccc(I)cc2)cc1 | – | inactive | –
CC(C)N(CCCNC(=O)Nc1ccc(C(C)(C)C)cc1)C[C@H]1O[C@@H](n2cc(Br)c3c(N)ncnc32)[C@H](O)[C@@H]1O | – | – | inactive
c1csc(CNc2ncnc3ccc(-c4ccc5c(c4)OCO5)cc23)c1 | – | inactive | –
O=S(=O)(/N=C/c1c(O)ccc2ccccc12)c1cccs1 | – | inactive | –
CC(C)(C)n1nc(-c2cccc3ccccc23)c2c(N)ncnc21 | 2.2% | – | –
CC/C(=C(/CC)c1ccc(O)c(CN(CC)CC)c1)c1ccc(O)c(CN(CC)CC)c1 | 3.97% | – | –

Structure (SMILES) | activity, negative = inhibition | outcome | Potency
CCN(CC)CCNC(=O)c1c(C)[nH]c(/C=C2\C(=O)Nc3ccc(Cl)cc32)c1C | – | inactive | –
Cn1c(CNc2cccc(C(=O)NCc3ccccc3C(F)(F)F)c2)nnc1-c1ccncc1 | – | inactive | –
CC1(C)CC23[C@@H]4CC(=O)[C@@H]2COC(=O)[C@@H]3CC[C@H]41 | -0.513% | – | –
CC(C)[C@@H](C)/C=C/[C@@H](C)[C@H]1CC[C@H]2C3=CC=C4C[C@@H](O)CC[C@]4(C)C3=CC[C@]12C | -9.86% | – | –
Cc1cc2ncc(-c3ccccc3)nc2cc1C | – | inactive | –
O=C1O[C@H](C(O)CO)C(=O)C1=O (stereo not given in full) | -4.03% | – | –
CC[N+](CC)(CC)CC | – | inactive | –
C=C1[C@@H](C2=CC(=O)OC2)CC[C@@]2(O)[C@@H]1CC1[C@H]2CC[C@@H]2C[C@@H](O[C@H]3O[C@@H](C)[C@@H](O[C@@H]4O[C@H](CO[C@@H]5O[C@H](CO)[C@@H](O)[C@H](O)[C@H]5O)[C@@H](O)[C@H](O)[C@H]4O)[C@H](OC)[C@H]3O)CC[C@]12C (stereo not given in full) | -8.65% [at 15.3 µM] | – | –
Fc1ccc(-c2nc3n(c2-c2ccncc2)CCS3)cc1 | – | inactive | –
CCOC(=O)N1CCN(C(=O)Cn2sc3nc(C)cc(C)c3c2=O)CC1 | – | inactive | –
Cc1cncc2cccc(S(=O)(=O)N3CCCNC[C@@H]3C)c12 | – | inactive | –
Cc1ccn(-c2cc(Cl)ccc2[C@@H](Oc2cc(-c3ccc(C[C@H](N)C(=O)O)cc3)nc(N)n2)C(F)(F)F)n1 | – | inactive | –
O=C(Nc1ccc(F)cc1)N1CCc2ccccc2C1c1ccc(C(F)(F)F)cc1 (stereo not given) | – | inactive | –
COc1cc([C@@H]2c3cc4c(cc3C(O[C@@H]3O[C@@H]5CO[C@@H](c6cccs6)OC5[C@H](O)[C@H]3O)C3COC(=O)[C@@H]32)OCO4)cc(OC)c1O (stereo not given in full) | – | inactive | –
COc1ccc(S(=O)(=O)N(CCO)c2ccccc2CN(C)C/C=C/c2ccc(Cl)cc2)cc1 | – | – | inactive
CCN(CCCOc1ccc2c(Nc3cc(CC(=O)Nc4cccc(F)c4)[nH]n3)ncnc2c1)CCOP(=O)(O)O | – | – | inactive
Cc1ccc(C2(COC(=O)C(C)C)CO2)c(OC(=O)C(C)C)c1 (stereo not given) | – | inactive [at 27.7 µM] | –
Cc1ccc(Nc2ncc3c(n2)N(C)C(=O)N(c2cc(NC(=O)c4cccc(C(F)(F)F)c4)ccc2C)C3)cn1 | – | inactive | –
O=C(NCCc1c[nH]c2ccc(O)cc12)c1ccc2ccccc2c1O | -35.3% | – | –
CN1C/C=C/CCOc2cccc(c2)-c2ccnc(n2)Nc2cccc(c2)C1 | – | inactive | –
